Screens (PubChem BioAssay)
Rows were chosen to be rich in hits. Some 10% of all compounds tested hit in one or more screens of this group.
ALDH1A1 inh = inhibitors of human aldehyde dehydrogenase 1A1; P00352; Purified ALDH1A1, NADH fluorescence, propionaldehyde substrate; Potency, µM (doses to about 75.3 µM), for inactives: top-dose activity, negative = inhibition, usual class: inhibitors; 7.3% of 220,000 active; AID 1030;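 also: potency is read from the fitted curve at half-maximal effect; plate controls were no enzyme wells and a reference inhibitor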
PNC assembly inh = perinucleolar compartment assembly inhibition; PC3M PTB-GFP, PNC prevalence imaging, 16 h; hits give low values; activity change (PNC), negative = inhibition, % at 10 µM; 3.1% of 140,000 active;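 active = readout at or below -70, meaning at least 70% loss of cells showing the perinucleolar compartment, a nuclear body marking cancer cells; inconclusive = readout between -30 and a set limit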;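 also: plate controls were DMSO wells for no effect and camptothecin positive control wells for full effect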
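Compounds are pinned in duplicate onto adhered PC3M cells stably expressing GFP-tagged PTB and incubated 16 h at 37 C. Cells are then fixed, nuclei stained with Hoechst, and PNC-positive cells counted.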
ALOX12 inhib = blocks human 12-lipoxygenase activity; P18054; purified 12-hLO, xylenol orange hydroperoxide absorbance; Potency, µM (titrated, usually from 57.1 µM), for the others: at the highest dose activity change, negative = inhibition, usual class: inhibitors; 0.12% of 150,000 active; active = well fitted inhibition curve with a large enough effect; inconclusive = small, poorly fitted or top-dose-only effect; also: potency is read from the fitted curve at half-maximal effect; nearly all actives have a fitted effect of over 55% in size
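Lipoxygenase turnover measured by absorbance at 573 and 405 nm after Fe-XO development. Human 12hLO 150 nM, arachidonate 40 uM, pH 7.0 Hepes buffer with detergent; 15 min compound preincubation, 30 min reaction.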
LMNA splice mod = modulators of lamin A splicing | HeLa LMNA splicing GFP/RFP minigene ratio, 48 h | Potency, µM (highest dose often 46.1 µM), without a hit: at the top dose ratio change, negative = inhibition, most hits filed as inhibitors | 0.01% of 200,000 active | AID 1487; active = well fitted inhibition curve with a large enough effect in the signal ratio, with a control signal flat, not every such curve was filed as active; inconclusive = small, poorly fitted or top-dose-only effect, or effect the other way, or a change in a side signal; the % refers to the signal ratio; also: potency is read from the fitted curve at half-maximal effect
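S3 HeLa cells stably expressing lamin A-EGFP splicing minigene plus DsRed2, 600 cells/well, 48 h compound exposure at 37C. Laser-scanning cytometry; analysed as GFP (500-530 nm)/RFP (575-640 nm) total intensity ratio; 0.5% DMSO vehicle.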
HPGD inh = HPGD (human) dehydrogenase inhibition. P15428. purified HPGD, NADH fluorescence kinetic, PGE2 substrate. Potency, µM, for inactives: at the top dose activity change, negative = inhibition, most hits filed as inhibitors. 4.3% of 150,000 active. AID 894; also: potency is read from the fitted curve at half-maximal effect
Target sequence (P15428 whole entry, looked up): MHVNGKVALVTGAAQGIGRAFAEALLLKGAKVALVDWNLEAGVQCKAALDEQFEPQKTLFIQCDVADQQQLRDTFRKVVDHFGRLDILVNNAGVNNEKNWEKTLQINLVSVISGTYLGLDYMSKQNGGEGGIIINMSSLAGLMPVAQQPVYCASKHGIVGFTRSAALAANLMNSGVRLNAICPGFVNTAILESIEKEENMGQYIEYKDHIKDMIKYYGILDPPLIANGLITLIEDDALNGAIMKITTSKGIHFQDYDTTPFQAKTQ
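20 nM HPGD preincubated 15 min at room temperature with compound in 50 mM Tris-HCl pH 8, 0.01% Tween 20. Started with 1 mM NAD+ and 30 uM prostaglandin E2; NADH fluorescence (360/450 nm) read 5 times over 30-s intervals, last minus first.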
Active calls of the source: *; ? = inconclusive; . = no result shown; [ ] = remark or other dose. Unless noted, calls follow the shape of the dose curve; as a rule, active = well fitted inhibition curve with a large enough effect (not every such curve was filed as active); inconclusive = small, poorly fitted or top-dose-only effect, or another doubt; inactive = no such curve, though single readings can be large or run the other way. Unless noted, % is scaled to controls: 0 for no effect and ±100 for the full control effect.

SMILES	ALDH1A1 inh	PNC assembly inh	ALOX12 inhib	LMNA splice mod	HPGD inh
COc1cccc(NC(=S)NCCN2CCOCC2)c1	12.7%	-91.4*	4.2%	-6.6%	-3.2%
COc1ccc(OCC(=O)NC(=S)N2CCCc3ccccc32)cc1	8.91µM*	?	6.1%	-0.2%	-15.9%
CCCCCC(=O)NNC(=S)NC(=O)c1cccc([N+](=O)[O-])c1	1.26µM*	14.3	-11.5%	?	10µM*
O=C(CSc1nc(-c2ccco2)cc(C(F)(F)F)n1)Nc1ccc(C(=O)N2CCCCC2)cc1	14.1µM*	-16.3	-1.4%	?	0.562µM*
CCS(=O)(=O)N1CC(=O)N(c2ccc(C)c(C)c2)C(C)(C(=O)NC2CCCCCC2)C1 (centres undefined)	.	.	.	1.9%[46 µM]	.
CN(N=O)c1ccc(/C=C\c2ccnc3ccccc23)cc1	?	.	-3.1%[11.4 µM]	.	?
COc1ccc(NC(=S)NNC(=O)c2cccs2)cc1	?	-83.9*	-3.3%	?	-8.7%
Cc1ccc(C(C#N)c2ccc(Cl)nn2)cc1 (centres undefined)	8.91µM*	.	.	-4.8%[46 µM]	.
CC(C)CN(CC(C)C)C1=N/C(=C\c2ccco2)C(=O)N1c1ccccc1	12.6µM*	48.5	-13.8%	12.3%	?
CCCCC#CC1C=CC(Oc2cc(OC)c(OC)c(OC)c2)C(COC(=O)OCC)O1 (centres undefined)	-3.9%[13.5 µM]	.	.	.	.
Cc1cccc(C(=O)Nc2ccc(C(=O)OCc3cc(=O)n4nc(CC(C)C)sc4n3)cc2)c1	.	.	.	14.6%[46 µM]	.
COCc1cc(Sc2ccc(Cl)cc2)nc(C)n1	7.4%	.	.	0.8%[46 µM]	.
C[C@@]12CCC(OC(=O)c3ccccc3)CC1CCc1ccccc12 (some centres undefined)	3.1%	.	-0.7%	?	-17.7%
CCC(=O)Nc1ccc(C(=O)Cn2ncc(Cl)c(Cl)c2=O)cc1	2.24µM*	.	.	?	.
COc1ccc(/C=C2\SC(=NCc3ccccc3)NC2=O)cc1	-8.4%	-6.9	-19.5%	-7.7%	?
Cc1ccc(SCC(=O)N2c3ccccc3Sc3ccccc32)cc1	3.55µM*	13.4	-4.9%	6.0%	-21.8%
Cc1cc(C(=O)N/N=C2\CCCC(=O)C2)c2ccccc2n1	-3.3%	-18.8	0.7%	-1.4%	-4.8%
CCc1ccc(NC(=O)CC2C(=O)N(c3cccc(C)c3)C(=O)N2C2CC2)cc1 (centres undefined)	11.2µM*	.	.	.	.
O=[N+]([O-])c1ccccc1-c1cc(-c2cc(Cl)ccc2O)n[nH]1	-0.3%	51.2	-22.0%	-7.3%	11.2µM*
C/C(N)=C(/C#N)C(=O)COC(=O)c1cc(C)n(-c2ccc(F)cc2)c1C	12.6µM*	-129.2*	6.5%	?	-27.4%
CCN(CC)S(=O)(=O)c1ccc(Cl)c(NC(=O)COC(=O)c2ccc(O)cc2)c1	15.8µM*	.	.	.	.
CSc1ccc(CNC(=O)CN2C(=O)C3CCCCN3c3ccc(C(=O)N4CCCC4)cc32)cc1 (centres undefined)	.	.	.	-19.6%[46 µM]	.
CC(NC(=O)NC(N)=O)(C(F)(F)F)C(F)(F)F	-0.3%	-108.8*	4.4%	16.0%[0.0737 µM]	-4.5%
COc1ccccc1-n1cnnc1SCC(=O)c1cc(C)n(Cc2cccs2)c1C	1.26µM*	?	-12.0%	?	-18.5%
Cc1ccc(NC(=O)CCNCc2ccco2)cc1S(=O)(=O)N(C)C	15.8µM*	.	.	-18.1%[46 µM]	.
Cc1noc(C)c1COC(=O)CCCOc1ccc(Cl)cc1Cl	14.2%	-26.4	-17.0%	-0.9%	17.8µM*
CCCN(CC1CC1)C(=O)CSc1ncnc2sc(C)c(C)c12	-12.7%	-8.2	4.6%	?	28.2µM*
C=C/C1=C/Cc2ccccc2C(C[N+](=O)[O-])C(C(=O)OC)(C(=O)OC)C1 (centres undefined)	-8.3%[13.5 µM]	.	.	.	.
COC(=O)C1CSc2[nH]c(=O)sc2C1c1ccc(O)c(OC)c1 (centres undefined)	2.51µM*	?	-24.2%	-5.7%	?
Cc1cc2nc(CCN(Cc3cccnc3)C(=S)Nc3ccc(F)cc3)[nH]c2cc1C	-8.4%	85.0	-0.7%	17.6%	-1.2%
